# Laboratory results reported in PubChem BioAssay (NCI).
# This is part of a sample that, as a whole, favours compounds with a hit. Of some 79,000 tested, about 15% had one in any assay. Values without a mark were called inactive. Activity calls are given as the source filed them. Rule as the data show it: active = growth inhibition above about 70%; inactive = the rest.
# Experiments:
# [1] = NCI Yeast Anticancer Drug Screen. Data for the rad52 strain (AID 147);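 also: 0% = growth of vehicle-treated control cultures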; details: S. cerevisiae rad52 mutant growth inhibition, stronger effect = higher value
# In short: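 Screen used a yeast mutant impaired in DNA repair. After compound exposure, growth was measured. Values reflect inhibition compared with vehicle-treated cells.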
# [2] = NCI Yeast Anticancer Drug Screen. Data for the wt1 strain (AID 149);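 also: 0% = growth of vehicle-treated wt1 cultures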; details: S. cerevisiae wt1 strain (SPY 50644) growth inhibition, stronger effect = higher value
# In short: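 Each compound is tested on wt1 yeast and the loss of growth versus vehicle gives the inhibition value.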
# [3] = NCI Yeast Anticancer Drug Screen. Data for the rad50EPP+ strain (AID 151);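 also: 0% = growth of vehicle-treated control cultures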; details: S. cerevisiae rad50 mutant strain, stronger effect = higher value
# In short: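 Exposing the rad50EPP+ strain to each compound, growth was compared with vehicle-only cultures to give inhibition.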
# [4] = NCI Yeast Anticancer Drug Screen. Data for the mgt1 strain (AID 153); details: S. cerevisiae mgt1 mutant growth inhibition, stronger effect = higher value
# In short: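 Genetically defined yeast (mgt1) treated with compound; inhibition of growth expressed against vehicle-treated controls.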
# [5] = NCI Yeast Anticancer Drug Screen. Data for the rad50 strain (AID 155);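 also: 0% = growth of vehicle-only cultures of the same strain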; details: S. cerevisiae rad50 strain growth inhibition, stronger effect = higher value
# In short: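 Vehicle-treated cultures provide the reference for the growth inhibition reported for compound-exposed, repair-deficient yeast.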
# [6] = NCI Yeast Anticancer Drug Screen. Data for the mec2-1 strain (AID 157); details: S. cerevisiae mec2-1 strain, stronger effect = higher value
# In short: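 Readout is yeast growth inhibition, normalised to vehicle-treated controls, in the mec2-1 strain exposed to compound.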
# [7] = NCI Yeast Anticancer Drug Screen. Data for the rad14 strain (AID 159);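 also: 0% = growth of vehicle-treated control cultures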; details: S. cerevisiae rad14 strain growth inhibition, stronger effect = higher value
# In short: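 Inhibition of growth is reported for a repair-deficient yeast mutant following compound treatment, calculated relative to cultures that received vehicle.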
# [8] = NCI Yeast Anticancer Drug Screen. Data for the sgs1 mgt1 strain (AID 161);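 also: 0% = growth of cultures given vehicle only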; details: S. cerevisiae sgs1 mgt1 strain, stronger effect = higher value
# In short: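 Yeast cells carrying a defined DNA-repair defect were exposed to test compounds. Growth inhibition was measured relative to vehicle-treated controls.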
# [9] = NCI Yeast Anticancer Drug Screen. Data for the CLN2oe strain (AID 163);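 also: 0% = growth of vehicle-only control cultures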; details: S. cerevisiae CLN2oe strain, stronger effect = higher value
# In short: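 Values reflect how much compound exposure reduced yeast growth, referenced to vehicle-exposed cells. Assay organism is a strain with a defined genetic change affecting cell-cycle control.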
# [10] = NCI Yeast Anticancer Drug Screen. Data for the cln2 rad14 strain (AID 165);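 also: 0% = growth equal to vehicle treated cultures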; details: S. cerevisiae cln2 rad14 strain, stronger effect = higher value
# In short: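 Relative to vehicle controls, growth inhibition of compound-treated cln2 rad14 yeast was recorded.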
# [11] = NCI Yeast Anticancer Drug Screen. Data for the bub3 strain (AID 167); details: S. cerevisiae bub3 mutant strain, stronger effect = higher value
# In short: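 Mutant yeast screening strain plus compound; vehicle-treated cultures serve as the 0% inhibition reference.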
# [12] = NCI Yeast Anticancer Drug Screen. Data for the wt2 strain (AID 169); details: S. cerevisiae wt2 strain growth inhibition, stronger effect = higher value
# In short: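 Values express reduction in yeast growth under compound treatment, referenced to vehicle-treated cells.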
# [13] = NCI Yeast Anticancer Drug Screen. Data for the mlh1 strain (AID 171);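 also: 0% = growth of vehicle-treated control cultures of the same strain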; details: S. cerevisiae mlh1 strain growth inhibition, stronger effect = higher value
# In short: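 Steps: expose the defined-mutant yeast strain to compound; expose a parallel culture to vehicle; measure growth; express compound effect as inhibition relative to the vehicle culture.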
# [14] = NCI Yeast Anticancer Drug Screen. Data for the sgs1 strain (AID 173);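 also: 0% = growth of vehicle-only control cultures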; details: S. cerevisiae sgs1 mutant, stronger effect = higher value
# In short: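 Treat defined-mutant yeast with compound; measure growth; calculate inhibition relative to vehicle-treated cells.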
# [15] = NCI Yeast Anticancer Drug Screen. Data for the mlh1 rad18 strain (AID 175); details: S. cerevisiae mlh1 rad18 strain growth inhibition, stronger effect = higher value
# In short: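 Test agents were incubated with a yeast strain of defined genotype (DNA damage repair defect). Inhibition of growth was derived by comparison with vehicle-exposed cultures.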
# [16] = NCI Yeast Anticancer Drug Screen. Data for the rad18 strain (AID 177); details: S. cerevisiae rad18 mutant growth inhibition, stronger effect = higher value
# In short: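 A genetically defined yeast mutant impaired in DNA damage repair was treated with test compounds, then its growth was measured against cultures receiving vehicle alone.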
# [17] = at 5.0 µM (retest, dose inferred, filed as 0.5)
# [18] = at 50.0 µM (retest, dose inferred, filed as 5.0)
compound,measurement,setting,value
O=P(Oc1ccc(Cl)cc1)(Oc1ccc(Cl)cc1)N1CC1,growth inhibition,[1]; at 1.2 µM,-1%
same,growth inhibition,[1]; at 3.7 µM,1%
same,growth inhibition,[1]; at 11.0 µM,0%
same,growth inhibition,[1]; at 33.0 µM,8%
same,growth inhibition,[1]; at 100.0 µM,53%
same,growth inhibition,[2]; at 1.2 µM,-2%
same,growth inhibition,[2]; at 3.7 µM,-6%
same,growth inhibition,[2]; at 11.0 µM,-4%
same,growth inhibition,[2]; at 33.0 µM,-2%
same,growth inhibition,[2]; at 100.0 µM,2%
same,growth inhibition,[3]; at 1.2 µM,-3%
same,growth inhibition,[3]; at 3.7 µM,-1%
same,growth inhibition,[3]; at 11.0 µM,4%
same,growth inhibition,[3]; at 33.0 µM,6%
same,growth inhibition,[3]; at 100.0 µM,-4%
same,growth inhibition,[4]; at 1.2 µM,-6%
same,growth inhibition,[4]; at 3.7 µM,-3%
same,growth inhibition,[4]; at 11.0 µM,-5%
same,growth inhibition,[4]; at 33.0 µM,-4%
same,growth inhibition,[4]; at 100.0 µM,49%
same,growth inhibition,[5]; at 1.2 µM,2%
same,growth inhibition,[5]; at 3.7 µM,1%
same,growth inhibition,[5]; [17],-9%
same,growth inhibition,[5]; at 11.0 µM,2%
same,growth inhibition,[5]; at 33.0 µM,8%
same,growth inhibition,[5]; [18],43%
same,growth inhibition,[5]; at 50.0 µM,4.75%
same,growth inhibition,[5]; at 100.0 µM,79% (active)
same,growth inhibition,[6]; at 1.2 µM,-3%
same,growth inhibition,[6]; at 3.7 µM,-1%
same,growth inhibition,[6]; [17],4%
same,growth inhibition,[6]; at 11.0 µM,-2%
same,growth inhibition,[6]; at 33.0 µM,-1%
same,growth inhibition,[6]; [18],6%
same,growth inhibition,[6]; at 50.0 µM,14.3%
same,growth inhibition,[6]; at 100.0 µM,28%
same,growth inhibition,[7]; at 1.2 µM,0%
same,growth inhibition,[7]; at 3.7 µM,1%
same,growth inhibition,[7]; at 11.0 µM,5%
same,growth inhibition,[7]; at 33.0 µM,19%
same,growth inhibition,[7]; at 100.0 µM,90% (active)
same,growth inhibition,[8]; [17],-10%
same,growth inhibition,[8]; [18],35%
same,growth inhibition,[8]; at 50.0 µM,18.9%
same,growth inhibition,[9]; at 1.2 µM,-4%
same,growth inhibition,[9]; at 3.7 µM,-5%
same,growth inhibition,[9]; at 11.0 µM,6%
same,growth inhibition,[9]; at 33.0 µM,14%
same,growth inhibition,[9]; at 100.0 µM,48%
same,growth inhibition,[10]; [17],-17%
same,growth inhibition,[10]; [18],48%
same,growth inhibition,[10]; at 50.0 µM,9.3%
same,growth inhibition,[11]; at 1.2 µM,-4%
same,growth inhibition,[11]; at 3.7 µM,-2%
same,growth inhibition,[11]; [17],-23%
same,growth inhibition,[11]; at 11.0 µM,-5%
same,growth inhibition,[11]; at 33.0 µM,2%
same,growth inhibition,[11]; [18],27%
same,growth inhibition,[11]; at 50.0 µM,34.4%
same,growth inhibition,[11]; at 100.0 µM,32%
same,growth inhibition,[12]; at 1.2 µM,-11%
same,growth inhibition,[12]; at 3.7 µM,-13%
same,growth inhibition,[12]; at 11.0 µM,-14%
same,growth inhibition,[12]; at 33.0 µM,-8%
same,growth inhibition,[12]; at 100.0 µM,46%
same,growth inhibition,[13]; at 1.2 µM,-3%
same,growth inhibition,[13]; at 3.7 µM,-3%
same,growth inhibition,[13]; at 11.0 µM,-4%
same,growth inhibition,[13]; at 33.0 µM,2%
same,growth inhibition,[13]; at 100.0 µM,59%
same,growth inhibition,[14]; at 1.2 µM,-1%
same,growth inhibition,[14]; at 3.7 µM,-23%
same,growth inhibition,[14]; at 11.0 µM,2%
same,growth inhibition,[14]; at 33.0 µM,13%
same,growth inhibition,[14]; at 100.0 µM,92% (active)
same,growth inhibition,[15]; [17],-8%
same,growth inhibition,[15]; [18],83% (active)
same,growth inhibition,[15]; at 50.0 µM,32.1%
same,growth inhibition,[16]; at 1.2 µM,-5%
same,growth inhibition,[16]; at 3.7 µM,-1%
same,growth inhibition,[16]; at 11.0 µM,0%
same,growth inhibition,[16]; at 33.0 µM,3%
same,growth inhibition,[16]; at 100.0 µM,47%
O=C1C=C(CN(CCCl)CCCl)C(=O)C=C1CN(CCCl)CCCl,growth inhibition,[1]; at 1.2 µM,0%
same,growth inhibition,[1]; at 3.7 µM,0%
same,growth inhibition,[1]; at 11.0 µM,4%
same,growth inhibition,[1]; at 33.0 µM,14%
same,growth inhibition,[1]; at 100.0 µM,46%
same,growth inhibition,[2]; at 1.2 µM,-3%
same,growth inhibition,[2]; at 3.7 µM,0%
same,growth inhibition,[2]; at 11.0 µM,1%
same,growth inhibition,[2]; at 33.0 µM,3%
same,growth inhibition,[2]; at 100.0 µM,4%
same,growth inhibition,[3]; at 1.2 µM,1%
same,growth inhibition,[3]; at 3.7 µM,-2%
same,growth inhibition,[3]; at 11.0 µM,0%
same,growth inhibition,[3]; at 33.0 µM,3%
same,growth inhibition,[3]; at 100.0 µM,13%
same,growth inhibition,[4]; at 1.2 µM,-5%
same,growth inhibition,[4]; at 3.7 µM,0%
same,growth inhibition,[4]; at 11.0 µM,-1%
same,growth inhibition,[4]; at 33.0 µM,-1%
same,growth inhibition,[4]; at 100.0 µM,0%
same,growth inhibition,[5]; at 1.2 µM,-1%
same,growth inhibition,[5]; at 3.7 µM,-1%
same,growth inhibition,[5]; [17],1%
same,growth inhibition,[5]; at 11.0 µM,0%
same,growth inhibition,[5]; at 33.0 µM,12%
same,growth inhibition,[5]; [18],32%
same,growth inhibition,[5]; at 50.0 µM,14.8%
same,growth inhibition,[5]; at 100.0 µM,35%
same,growth inhibition,[6]; at 1.2 µM,-5%
same,growth inhibition,[6]; at 3.7 µM,-8%
